# Out of some 310,000 compounds screened, about 14,000 (4.5%) showed an effect of 50% or more. Effects have a minus sign here. The sample as a whole holds a higher share of strong results than the screen did.
# Target: human ether-à-go-go-related gene (hERG) potassium channel (human, UniProt Q12809)
# Experiment: primary screen, population patch clamp on CHO cells stably expressing hERG; higher = less effect of the substance
# 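Further: peak tail current of the secondary pulse compared with the same well before compound.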
# Sequence of human ether-à-go-go-related gene (hERG) potassium channel (Q12809 whole entry, looked up): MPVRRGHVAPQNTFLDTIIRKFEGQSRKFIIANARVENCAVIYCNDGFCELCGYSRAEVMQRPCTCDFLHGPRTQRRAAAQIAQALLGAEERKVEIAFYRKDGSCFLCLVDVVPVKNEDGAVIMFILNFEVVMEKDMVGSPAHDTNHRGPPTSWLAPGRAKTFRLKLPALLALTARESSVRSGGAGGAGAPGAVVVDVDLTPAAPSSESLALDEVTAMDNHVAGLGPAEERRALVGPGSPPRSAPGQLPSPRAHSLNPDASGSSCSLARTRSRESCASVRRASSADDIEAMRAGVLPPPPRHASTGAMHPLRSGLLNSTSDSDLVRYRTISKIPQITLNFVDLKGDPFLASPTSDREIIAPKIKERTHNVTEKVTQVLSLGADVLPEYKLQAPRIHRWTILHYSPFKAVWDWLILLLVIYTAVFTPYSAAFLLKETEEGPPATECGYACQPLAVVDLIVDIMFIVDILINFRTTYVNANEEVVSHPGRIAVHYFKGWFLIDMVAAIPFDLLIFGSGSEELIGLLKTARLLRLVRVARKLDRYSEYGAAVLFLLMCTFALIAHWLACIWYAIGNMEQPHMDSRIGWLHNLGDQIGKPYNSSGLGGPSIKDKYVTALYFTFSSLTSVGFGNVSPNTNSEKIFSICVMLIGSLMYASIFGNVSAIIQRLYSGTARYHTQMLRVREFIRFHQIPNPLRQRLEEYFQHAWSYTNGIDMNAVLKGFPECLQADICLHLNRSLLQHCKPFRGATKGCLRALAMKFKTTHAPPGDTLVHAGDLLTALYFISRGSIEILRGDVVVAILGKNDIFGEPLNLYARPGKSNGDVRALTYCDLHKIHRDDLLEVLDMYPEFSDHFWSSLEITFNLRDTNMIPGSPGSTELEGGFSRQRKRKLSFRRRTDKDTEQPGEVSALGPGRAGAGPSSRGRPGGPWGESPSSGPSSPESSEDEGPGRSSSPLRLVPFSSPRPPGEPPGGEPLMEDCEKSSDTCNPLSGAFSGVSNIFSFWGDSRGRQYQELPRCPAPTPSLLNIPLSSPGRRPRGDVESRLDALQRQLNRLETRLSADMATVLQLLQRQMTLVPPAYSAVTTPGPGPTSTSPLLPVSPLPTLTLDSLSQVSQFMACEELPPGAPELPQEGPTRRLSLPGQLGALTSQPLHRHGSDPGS
row,SMILES,"hERG current change (%, negative = inhibition) at 10uM [%]"
1,COc1cccc(C(=O)NCCSCc2c(F)cccc2Cl)c1,-29
2,Cc1nn(C)c(Cl)c1CN1CCC(CO)(CCOc2ccccc2)CC1,-54.7
3,CCC(NC(=S)NC1CCCCC1)c1ccc(C(C)C)cc1 (stereo not shown),13.7
4,CC(=O)N1CCC2(CC1)CC(=O)c1cc(OCC(=O)NCc3ccc(C)cc3)ccc1O2,-21.3
5,CN(C)S(=O)(=O)c1cccc(NC(=O)COC(=O)C2CCN(C(=O)c3ccc(F)cc3)CC2)c1,-50.8
6,O=C(COc1ccc(Cl)cc1)N1CCN(c2ncccn2)CC1,-9.42
7,Cc1ccccc1NC(=O)CCN1CCN(C)CC1,19.4
8,O=C(CCCN1C(=O)c2ccccc2C1=O)NCC1CCCO1 (stereo not shown),12.2
9,CC(/C=C/c1ccccc1)=N/NC(=O)c1cnccn1,2.83
10,CCCCN(CC)CCCNC(=O)C1c2ccccc2C(=O)N(C)C1c1cn(C)c2ccccc12 (stereo not shown),-72.7
11,CCc1noc(C)c1C(=O)NNC(=O)c1ccccc1,-1.03
12,Cc1sc2ncnc(N3CCC(C(=O)Nc4ccc(Br)cc4Br)CC3)c2c1C,-7.07
13,CCCNC(=O)N1CCC(Cc2ccccc2)CC1,16.6
14,CC(NC(=O)Cn1cnnn1)C12CC3CC(CC(C3)C1)C2 (stereo not shown),7.75
15,Cc1ccc(S(=O)(=O)N(C)C)cc1NC(=S)N(C)C1CCN(C)CC1,16.2
16,Cc1nc2ccccc2nc1CN1CCN(Cc2ccc(F)c(F)c2)C(CCO)C1 (stereo not shown),-40.4
17,Cc1cc(N2CCN(C(=O)/C=C/C(=O)O)CC2)c2ccccc2n1,32.4
18,CC1CCCN(C(=O)C2CCN(c3nc(-c4ccccc4)nc4c3CCC4)CC2)C1 (stereo not shown),-55.1
19,CN(CC(=O)N1CCN(c2ccc(F)cc2)CC1)S(=O)(=O)c1ccc(F)cc1,-53.2
20,Cn1c(=O)[nH]c(=O)c2c1nc(CN1CCN(c3ccccc3F)CC1)n2CCCc1ccccc1,-33.7
21,Fc1ccccc1CN(CCN1CCOCC1)C(=S)Nc1ccccc1Cl,-6.77
22,Br.Cc1ccc(C)c(C(=O)Cn2c(NCCO)nc3ccccc32)c1,6.12

row,SMILES,"hERG current change (%, negative = inhibition) at 10uM [%]"
1,Cc1ccc(NC(=O)Cn2cnc3cc([N+](=O)[O-])ccc3c2=O)c(Cl)c1,16.4
2,COc1ccc(NC2CCCN(Cc3cccc4cnccc34)C2)cc1 (stereo not shown),-18.5
3,COc1ccc(CCNC(=O)c2cccs2)cc1,10.9
4,N=c1c(C(=O)NC2CCCC2)cc2c(=O)n3ccccc3nc2n1C1CCCC1,-82.2
5,Cc1ccc(NC(=O)C2CCCN2C(=O)NC2CCCCC2)cc1 (stereo not shown),8.72
6,COc1ccc(CNC(=O)C2(CC3CC(c4ccccc4)=NO3)CCN(C(=O)C3(C)CC3)CC2)cc1 (stereo not shown),-67
7,Br.N=c1n(CCN2CCOCC2)c2ccccc2n1CC(=O)c1ccc(Cl)c(Cl)c1,-73.2
8,CC1(C)Cc2c(sc3c2C(=O)N(c2ccccc2)C2=NCCN23)CS1.Cl,-5.58
9,COc1ccc2c(c1)CC/C(=C/c1cc(OC)c(OC)c(OC)c1)C2=O,-1.54
10,CCOC(=O)c1ccc(NC(=O)Cc2coc3cc4c(cc23)CCC4)cc1,5.55
11,Cl.NS(=O)(=O)c1ccc(CCNCc2cc(Br)ccc2OCc2ccccc2F)cc1,-75.9
12,Cn1c(Cl)nc2c1c(=O)n(Cc1cccc(Br)c1)c(=O)n2C,-35.3
13,O=C(NCc1cccnc1)c1ccc(NC(=O)c2ccc([N+](=O)[O-])cc2)cc1,9.09
14,Cl.Nc1nc(N2CCN(c3ccccn3)CC2)nc2ccccc12,-68.4
15,Cc1ccc(S(=O)(=O)N2CCC(C(=O)Nc3ccc(C(C)C)cc3)CC2)cc1,-11.5
16,COc1ccc2[nH]c3c(c2c1)CCN1C(=O)N([C@@H](C)C(=O)NC2CCN(Cc4ccccc4)CC2)C(=O)[C@]31C,-48.8
17,CN(C)S(=O)(=O)c1ccc(C(=O)NCc2nc3ccccc3s2)cc1,1.24
18,COc1cccc(CN2CCC(C(=O)N3CCN(c4ccccc4F)CC3)CC2)c1,-53
19,O=C(CSc1nccn1-c1ccc(Cl)cc1)N1CCCc2ccccc21,-11.7
20,CCCCC[C@H]1CN(C2CCCCC2)C(=O)[C@@H]1CC(=O)NCc1ccc(OC)cc1,-67.4
21,O=C(CN1C(=O)CC(c2ccco2)Sc2ccccc21)Nc1ccc2c(c1)OCCO2 (stereo not shown),-6.73
22,CCOC(=O)c1sc(NC(=O)COC(=O)CNC(=O)c2ccco2)c(C(=O)OCC)c1C,4.08

row,SMILES,"hERG current change (%, negative = inhibition) at 10uM [%]"
1,O=C(CCCOc1ccccc1)N1CCc2ccccc2C1,0.877
2,CCCNC(=O)c1nn2cc(Br)cnc2c1Cl,-73.2
3,Cc1nonc1OCCNc1ccc([N+](=O)[O-])cc1,-40.7
4,CNc1nccc(-c2ccc(F)cc2)c1C#N,6.25
5,CCOc1cc(CNCCCN2CCOCC2)cc(Cl)c1OCC(=O)NC(C)(C)C.Cl,5.38
6,O=C(O)CC/C(=N\NC(=O)CNC(=O)c1ccc(F)cc1)c1ccccc1,9.42
7,Cc1cc(C)n(CC(O)COc2ccccc2C(=O)Nc2ccccc2)n1 (stereo not shown),-26.1
8,COc1ccc(Cl)cc1N/C(N)=N/c1nc(C)cc(C)n1,-84.2
9,CN(CC(=O)Nc1ccc(N2CCOCC2)cc1)C(=O)CCNC(=O)c1ccc(Br)cc1,3.43
10,CCN1CCN(C(=O)c2cc3c(s2)-c2ccccc2S(=O)(=O)C3)CC1,-11.2
11,C=CCn1c(O)c(N=Nc2ccccc2C)c2ccccc21,4.06
12,O=C(NNC(=O)c1cccc(O)c1)Nc1ccc([N+](=O)[O-])cc1,16.3
13,C=CCn1c(SCc2ccc(C#N)cc2)nnc1-c1cccc(OC)c1,-67.4
14,O=C(C[n+]1ccc(C(=O)NCc2ccccc2)cc1)c1ccc(OC(F)F)cc1.[Br-],-92.8
15,Cc1ccc(Cn2cc(/C=C/C(=O)O)c(-c3ccccc3)n2)cc1,6.77
16,CC(=O)Nc1ccc(S(=O)(=O)Nc2cc(-c3ccccc3)nn2C)cc1,18.5
17,Cc1ccc(C)c(NC(=O)c2sc(Cl)nc2-c2ccccc2)c1,13.9
18,COc1ccc(S(=O)(=O)N2CCN(CCC(=O)Nc3ccc(F)cc3)CC2)cc1,-18.9
19,CCn1cc(/C=C(/C#N)S(=O)(=O)c2ccccc2)cn1,-8.15
20,O=C(c1ccc(F)cc1)C1CCN(Cc2ccc(F)cc2)CC1,-47.7
21,Cc1ccccc1C(=O)Nc1ccnn1C1CCN(Cc2ccncc2)CC1,-45.1
22,CSc1nc(NCC(C)C)c2c3c(sc2n1)CN(C)CC3,-44.2

row,SMILES,"hERG current change (%, negative = inhibition) at 10uM [%]"
1,Cc1cc(C)n(-c2nc(NCCCO)c3c4c(sc3n2)CCCC4)n1,-17.9
2,CN(C)c1ccc(-c2cccc(C3CC=CC4C3C(=O)N(Cc3ccccc3)C4c3ccc4ccccc4c3)c2)cc1 (stereo not shown),17.5
3,O=C(NCCc1ccccn1)c1ccc(OC2CCN(CCc3ccccc3)CC2)cc1,-41.9
4,CCSc1sccc1C1C(C#N)=C(N)N(c2cccnc2)C2=C1C(=O)CCC2 (stereo not shown),-31.5
5,Cc1cc(=O)[nH]c(SCC(=O)Nc2ccc(C(=O)O)cc2)n1,5.37
6,C/C(=N/NS(=O)(=O)c1ccc(C(C)(C)C)cc1)c1ccc2c(c1)OCO2,-3.17
7,c1ccc(CN2CCc3nc4ccccc4cc3C2)cc1,-4.62
8,Cl.O=C1c2cccc3c2[C@H](CCC3)CN1[C@@H]1CN2CCC1CC2,-46.2
9,Nn1c(SCc2ccc([N+](=O)[O-])cc2)nc2ccccc2c1=O,17.8
10,O=C(CN1CCOCC1)Nc1scc(-c2ccccc2)c1C(=O)N1CCOCC1,-34.9
11,COCCn1c(SCC(=O)Nc2sc(C)c(C)c2C#N)nnc1C(C)C,-3.62
12,Cc1ccccc1NC(=O)Cn1c(CCC(=O)O)ccc1-c1cccs1,15.4
13,CC(C)Cn1c(SCC(=O)N2CCN(C(=O)c3ccco3)CC2)nc2ccccc2c1=O,-73.2
14,Cc1cc(-c2ccccc2)oc(=O)c1NC(=O)c1ccccc1,3.11
15,CC(C)(C)c1ccc(/C=N/NC(=O)C[n+]2ccccc2)cc1.[Cl-],26
16,CCOc1ccc(C(=O)NCC(=O)OCc2c(C)noc2C)cc1OCC,23.2
17,Clc1ccccc1Nc1nc2ccccc2o1,10.5
18,Clc1ccc(-n2nnnc2-c2cnc3ccccc3c2-c2ccccc2)cc1,1.26
19,C=CCn1c(NCc2ccccc2OC)nc2ccccc21,-18.9

# Source: article PMC4336329 (PLoS ONE, 2015)
